Assay results published in PubChem BioAssay AID720650 (Broad Institute, 2013).
Unmarked numbers belong to inactive results. The source made the active and inactive calls. No rule for the calls is given here.

Assay: C difficile toxins, biochemical counterscreen, UDPG substrate absence, confirmatory dose response (AID 720650)
Conditions: series mostly up to 19.5 µM

Row | SMILES | AC50
1 | CCOC(=O)/C=c1/s/c(=C/c2ccc3cc(OC)ccc3c2)c(=O)n1CC(=O)NCC1CCCO1 (stereo not drawn) | inactive
2 | CCCCn1c(-c2ccccc2C)nc2cc3[nH]c(=O)c(C(C)C)nc3cc21 | inactive
3 | FC(F)(F)c1cc(Cl)c2nc(-c3ccccc3)c(Cc3ccsc3)n2c1 | inactive
4 | Cc1[nH]c(=O)c(C#N)c2c1CCCC2 | inactive
5 | COc1ccc(/C=C2/C(=O)C(C)(C(C)C)CCC2C)cc1 (stereo not drawn) | inactive
6 | Cc1csc(N=Nc2ccc(N(C)C)cc2)[n+]1[O-] | > 39 µM
7 | Cc1c(-n2c(O)c(C3=c4ccccc4=NC3=O)sc2=S)c(=O)n(-c2ccccc2)n1C | inactive
8 | CCOC(=O)c1nnn(-c2nonc2N)c1-c1ccc(F)cc1 | inactive
9 | O=C(/C=C/c1ccc(O)cc1)c1ccccc1 | 9.92 µM (active)
10 | Cc1c(O)ccc(NC(=O)/C=C/c2ccccc2)c1C | > 39 µM
11 | CCCNC(=O)C1CC(=O)N(c2ccc(OCC)cc2)C1 (stereo not drawn) | inactive
12 | Cc1ccc(NCCN(C)C)c2c(=O)c3cc(O)ccc3sc12 | 5.2 µM (active)
13 | Cc1ccc(C)c2sc(NC(=O)c3ccc(N4C(=O)CCC4=O)cc3)nc12 | inactive
14 | O=C(O)c1cccnc1SCc1ccccc1Cl | inactive
15 | C/C(=N\NC(=O)c1ccccc1O)c1cccc(NC(=O)c2ccccc2)c1 | inactive
16 | Cc1ccc(S(=O)(=O)/N=C(/Nc2cccc(O)c2)c2ccccc2)cc1 | inactive
17 | O=C(N[C@@H](Cc1c[nH]c2ccccc12)C(=O)O)C1CCN(S(=O)(=O)c2cccs2)CC1 | inactive
18 | CC(=O)c1cccc(-c2ccnc3c2CC(C(=O)NCc2ccccc2)O3)c1 (stereo not drawn) | inactive
